According to PubChem BioAssay:
Active and inactive are the calls of the source.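 How the source made its calls, unless noted: active means visually confirmed hit in the image check and inhibition above 20%; inconclusive means visually confirmed hit but inhibition not above 20%; inactive means no visual hit in the image check.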

Assay: inhibitors of mutant huntingtin aggregation, primary screen, imaging, exon1htt(103Q)mCFP cells, high-content imaging (AID 483;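 active means visual image review flags a hit and inhibition of aggregation exceeds 20%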;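 further: compound exposure lasted 3 days before fixation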;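 on nuclei count: percent of the per-plate median nuclei count of sample wells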)
Details: exon1htt(103Q)mCFP cell line, aggregate imaging, at 2 µM; inhibition of aggregation: stronger effect = higher value; nuclei count: measured here: cell count, toxicity

SMILES	inhibition of aggregation	nuclei count
O=C(NCCSc1c[nH]c2ccccc12)c1ccco1	-13.1% (inactive)	108%
CCOC(=O)CSc1nc2cc(C(=O)N3CCC(C(N)=O)CC3)ccc2c(=O)n1-c1ccccc1	-5.8% (inactive)	93.5%
Cc1cc2c(cc(C(=O)OCC(=O)NCc3cccs3)n2C(C)C)o1	7.7% (inactive)	106%
CC(=O)NC1CC2CCCC(C1)N2CC(=O)Nc1ccccc1 (stereo not given)	3.9% (inactive)	89.5%
C=CCNc1oc(-c2cccc3ccccc23)nc1C#N	9.2% (inactive)	98.8%
COC(=O)c1oc2ccc(Br)cc2c1NC(C)=O	35.6% (active)	90.2%
COc1ccc(CCNC(=O)CSc2nnc(CNc3ccc(Cl)cc3)o2)cc1OC	33.1% (active)	72.1%
CCCS(=O)(=O)C(=C1Nc2ccccc2N1)S(=O)(=O)CCC	-18.7% (inactive)	119%
CCn1cc(C(=O)NCCC2=CCCCC2)c(=O)c2cc(S(=O)(=O)N(C)C)ccc21	38.5% (active)	79%
CCc1ccc(NC(=O)CS(=O)CC(=O)NC(C)CCc2ccco2)cc1 (stereo not given)	18.9% (inactive)	94.8%
O=C(OCCN=C1NS(=O)(=O)c2ccccc21)C1CC(=O)N(c2ccc(Cl)cc2)C1 (stereo not given)	-0.2% (inactive)	118%
O=C(c1cccc(C(=O)N2CCN(c3ccc(F)cc3)CC2)c1)N1CCN(c2ccc(F)cc2)CC1	-21.7% (inactive)	68.1%
CCOP(=O)(c1ccc(N(C)C)cc1)C(O)c1c(Cl)cccc1Cl (stereo not given)	20% (inactive)	99.5%
CN1CCN(C(=O)C2(NC(=O)Nc3cccc(F)c3)CCCCC2)CC1	-14.5% (inactive)	105%
CCCOC(=O)/C(C(N)=NCc1ccccc1)=C(\O)OCCC	-27.7% (inactive)	110%
CC(=O)N1CCN(c2ccc(NC(=O)c3ccc(C(C)(C)C)cc3)cc2)CC1	-7.5% (inactive)	97.8%
OC(CN1CCOCC1)Cn1c(-c2cccc(Cl)c2)nc2ccccc21 (stereo not given)	-7.7% (inactive)	108%
CCN(CC)C(=O)C1CCC(CNS(=O)(=O)c2cccc3cccnc23)CC1 (stereo not given)	-8.4% (inactive)	94.4%
CN(C)Cc1cn(CCC(=O)O)c2ccccc12	-18.2% (inactive)	90.8%
CC(NS(=O)(=O)c1ccc(OCC(=O)N2CCOCC2)c(Cl)c1)c1ccccc1 (stereo not given)	0.2% (inactive)	104%

SMILES	inhibition of aggregation	nuclei count
CCOc1ccc2nc(N3CCC(C(=O)N4CCN(C5CCCCC5)CC4)CC3)sc2c1	-15.4% (inactive)	103%
O=C(O)CSC1CC(=O)N(c2ccc(Cl)c(Cl)c2)C1=O (stereo not given)	11.7% (inactive)	88.4%
CCN(C(C)=O)c1nnc(CSc2nc3ccccc3s2)s1	10.2% (inactive)	96.4%
O=C(CNCCC1=CCCCC1)Nc1ccccc1N1CCCCC1	-10.4% (inactive)	107%
COCC(C)NC(=O)CCS(=O)(=O)c1nc(-c2ccc(OC)cc2)cc(C(F)(F)F)n1 (stereo not given)	2.6% (inactive)	96.3%
CSc1ccccc1NC(=O)C1CCCO1 (stereo not given)	10.2% (inactive)	105%
O=C(CN(Cc1ccc(F)cc1)C(=O)Cn1nnc2ccccc21)NCC1CCCO1 (stereo not given)	5.8% (inactive)	107%
O=C(CSc1nnc(-c2ccccc2)o1)N1CCc2ccccc2C1	2.7% (inactive)	101%
CCn1c(-c2cc(Br)ccc2O)n[nH]c1=S	-0.9% (inactive)	112%
CCOC(=O)c1ccc(NS(=O)C23CC4CC(CC(C4)C2)C3)cc1 (stereo not given)	-7.1% (inactive)	111%
O=C1CCC(c2ccccc2)N1C(=O)c1cccnc1 (stereo not given)	-4.3% (inactive)	98%
CC1Cc2nc(SCC(N)=O)n(Cc3ccccc3)c(=O)c2S1 (stereo not given)	1.8% (inactive)	90.7%
CCC(=O)Nc1cc(C)c(NC(=O)C23CC4CC(CC(C4)C2)C3)cn1	1% (inactive)	98.8%
O=C(c1ccc(Br)o1)N(Cc1ccccc1)c1ccccn1	13.3% (inactive)	102%
CCN1C(=O)/C(=C2\C=Cc3ccccc3N2CC)OC1=S	0.5% (inactive)	8.3%
COc1ccc(C)cc1S(=O)(=O)N(C)CC(=O)Nc1ccc2c(c1)OCCO2	7.6% (inactive)	92.1%
O=C(NC1CCCCC1)c1nc2c(nnn2Cc2ccccc2Cl)c(=O)[nH]1	17.1% (inactive)	85.3%
O=C(NCCN1CCOCC1)c1ccc2c(c1)N(Cc1ccccc1F)C(=O)CS2	6% (inactive)	67.6%
CN(C(=O)C1CCOC1)c1nnc(-c2cccnc2)s1 (stereo not given)	15.3% (inactive)	67.6%
c1ccc(-c2nc3nonc3c3nc4ccccc4n23)cc1	1.1% (inactive)	95.8%

Assay: inhibitors of E-selectin induction by TNFa, primary screen, imaging, HUVEC, immunofluorescence, MLSMR starter and 10KST1 sets (AID 487);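 on inhibition: signal is fraction of cell area covered by stained E-selectin grains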;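 on nuclei count: 100% = median nuclei count of all wells on the same plate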
Details: HUVEC TNFalpha-induced E-selectin immunofluorescence imaging, at 2 µM; inhibition: stronger effect = higher value; nuclei count: measured here: cell number, toxicity

SMILES	nuclei count	inhibition
O=C(NCCSc1c[nH]c2ccccc12)c1ccco1	116%	-15.8% (inactive)
CCOC(=O)CSc1nc2cc(C(=O)N3CCC(C(N)=O)CC3)ccc2c(=O)n1-c1ccccc1	95.3%	-26.1% (inactive)
Cc1cc2c(cc(C(=O)OCC(=O)NCc3cccs3)n2C(C)C)o1	95.3%	-156% (inactive)
CC(=O)NC1CC2CCCC(C1)N2CC(=O)Nc1ccccc1 (stereo not given)	93.9%	26.1% (inactive)
C=CCNc1oc(-c2cccc3ccccc23)nc1C#N	97.4%	-110% (inactive)
COC(=O)c1oc2ccc(Br)cc2c1NC(C)=O	112%	-28.5% (inactive)
COc1ccc(CCNC(=O)CSc2nnc(CNc3ccc(Cl)cc3)o2)cc1OC	63.5%	10.2% (inactive)
CCCS(=O)(=O)C(=C1Nc2ccccc2N1)S(=O)(=O)CCC	75.9%	0.5% (inactive)
CCn1cc(C(=O)NCCC2=CCCCC2)c(=O)c2cc(S(=O)(=O)N(C)C)ccc21	93.2%	-45.7% (inactive)
CCc1ccc(NC(=O)CS(=O)CC(=O)NC(C)CCc2ccco2)cc1 (stereo not given)	116%	-203% (inactive)
O=C(OCCN=C1NS(=O)(=O)c2ccccc21)C1CC(=O)N(c2ccc(Cl)cc2)C1 (stereo not given)	107%	-44.7% (inactive)
O=C(c1cccc(C(=O)N2CCN(c3ccc(F)cc3)CC2)c1)N1CCN(c2ccc(F)cc2)CC1	92.8%	-6.5% (inactive)
CCOP(=O)(c1ccc(N(C)C)cc1)C(O)c1c(Cl)cccc1Cl (stereo not given)	96.2%	-64.5% (inactive)
CN1CCN(C(=O)C2(NC(=O)Nc3cccc(F)c3)CCCCC2)CC1	109%	-39.7% (inactive)
CCCOC(=O)/C(C(N)=NCc1ccccc1)=C(\O)OCCC	127%	-8.5% (inactive)
CC(=O)N1CCN(c2ccc(NC(=O)c3ccc(C(C)(C)C)cc3)cc2)CC1	135%	-186% (inactive)
OC(CN1CCOCC1)Cn1c(-c2cccc(Cl)c2)nc2ccccc21 (stereo not given)	112%	-39.6% (inactive)
CCN(CC)C(=O)C1CCC(CNS(=O)(=O)c2cccc3cccnc23)CC1 (stereo not given)	114%	-26.3% (inactive)
CN(C)Cc1cn(CCC(=O)O)c2ccccc12	103%	9.1% (inactive)
CC(NS(=O)(=O)c1ccc(OCC(=O)N2CCOCC2)c(Cl)c1)c1ccccc1 (stereo not given)	76.7%	-51.1% (inactive)

SMILES	nuclei count	inhibition
CCOc1ccc2nc(N3CCC(C(=O)N4CCN(C5CCCCC5)CC4)CC3)sc2c1	107%	-54% (inactive)
O=C(O)CSC1CC(=O)N(c2ccc(Cl)c(Cl)c2)C1=O (stereo not given)	114%	4.8% (inactive)
CCN(C(C)=O)c1nnc(CSc2nc3ccccc3s2)s1	119%	-11.6% (inactive)
O=C(CNCCC1=CCCCC1)Nc1ccccc1N1CCCCC1	109%	-65.7% (inactive)
COCC(C)NC(=O)CCS(=O)(=O)c1nc(-c2ccc(OC)cc2)cc(C(F)(F)F)n1 (stereo not given)	192%	-37.9% (inactive)
CSc1ccccc1NC(=O)C1CCCO1 (stereo not given)	117%	-73% (inactive)
O=C(CN(Cc1ccc(F)cc1)C(=O)Cn1nnc2ccccc21)NCC1CCCO1 (stereo not given)	84%	-33% (inactive)
O=C(CSc1nnc(-c2ccccc2)o1)N1CCc2ccccc2C1	121%	-104% (inactive)
CCn1c(-c2cc(Br)ccc2O)n[nH]c1=S	83.3%	-27.4% (inactive)
CCOC(=O)c1ccc(NS(=O)C23CC4CC(CC(C4)C2)C3)cc1 (stereo not given)	134%	-53.8% (inactive)
O=C1CCC(c2ccccc2)N1C(=O)c1cccnc1 (stereo not given)	111%	-57.8% (inactive)
CC1Cc2nc(SCC(N)=O)n(Cc3ccccc3)c(=O)c2S1 (stereo not given)	113%	-15.2% (inactive)
CCC(=O)Nc1cc(C)c(NC(=O)C23CC4CC(CC(C4)C2)C3)cn1	102%	-11.3% (inactive)
O=C(c1ccc(Br)o1)N(Cc1ccccc1)c1ccccn1	107%	5.4% (inactive)
CCN1C(=O)/C(=C2\C=Cc3ccccc3N2CC)OC1=S	107%	16.6% (inactive)
COc1ccc(C)cc1S(=O)(=O)N(C)CC(=O)Nc1ccc2c(c1)OCCO2	110%	22.5% (inactive)
O=C(NC1CCCCC1)c1nc2c(nnn2Cc2ccccc2Cl)c(=O)[nH]1	105%	7.2% (inactive)
O=C(NCCN1CCOCC1)c1ccc2c(c1)N(Cc1ccccc1F)C(=O)CS2	111%	-51.7% (inactive)
CN(C(=O)C1CCOC1)c1nnc(-c2cccnc2)s1 (stereo not given)	116%	-41.7% (inactive)
c1ccc(-c2nc3nonc3c3nc4ccccc4n23)cc1	94.2%	-40.9% (inactive)
